PAFAH2 inh = PAFAH2 enzyme inhibitors, primary screen, biochemical, fluorescence polarization, human | recombinant PAFAH2, FP-rhodamine activity probe | Platelet-activating factor acetylhydrolase 2, cytoplasmic (Homo sapiens), Q99487 | inhibition, % at 3.39 µM | AID 492956, 2010 | hit rate 0.99% among 340,000;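 active means inhibition above the mean over all tested compounds plus 3 SD, cut at about 30% in these data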;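 further: inhibitors block probe labeling of enzyme so polarization drops; 0% = enzyme with DMSO and 100% = wells lacking PAFAH2 protein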
PAFAH1B2 FP inh = PAFAH1B2 enzyme inhibitors, primary screen, biochemical, fluorescence polarization, human | Platelet-activating factor acetylhydrolase IB subunit alpha2 (Homo sapiens), P68402 | hit rate 1.2% among 340,000 | recombinant PAFAH1B2, FP-rhodamine activity probe | inhibition, % at 3.39 µM | AID 492953, 2010;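 active means inhibition above the mean of all tested compounds plus 3 SD, cut at about 24% in these data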;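 further: 0% = enzyme with DMSO and 100% = wells lacking PAFAH1B2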
Target sequence (P68402 whole entry, looked up): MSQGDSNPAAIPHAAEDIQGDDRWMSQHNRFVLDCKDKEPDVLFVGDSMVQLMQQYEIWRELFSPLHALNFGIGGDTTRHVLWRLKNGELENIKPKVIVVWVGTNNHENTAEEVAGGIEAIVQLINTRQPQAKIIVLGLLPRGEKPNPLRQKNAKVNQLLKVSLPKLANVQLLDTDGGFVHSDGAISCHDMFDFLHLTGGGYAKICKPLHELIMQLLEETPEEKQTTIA
pPAFAH FP inh = pPAFAH enzyme inhibitors, primary screen, biochemical, fluorescence polarization, human. Platelet-activating factor acetylhydrolase (Homo sapiens), Q13093. recombinant pPAFAH, FP-rhodamine probe fluorescence polarization. inhibition, % at 3.39 µM. hit rate 1.5% among 330,000. AID 463082, 2010;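 active means inhibition above the mean inhibition across the screen plus 3 SD, cut at about 25% in these data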;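 further: inhibitors block binding of the rhodamine activity-based probe so polarization drops; 0% = enzyme with DMSO and 100% = wells lacking pPAFAH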
Target sequence (Q13093 whole entry, looked up): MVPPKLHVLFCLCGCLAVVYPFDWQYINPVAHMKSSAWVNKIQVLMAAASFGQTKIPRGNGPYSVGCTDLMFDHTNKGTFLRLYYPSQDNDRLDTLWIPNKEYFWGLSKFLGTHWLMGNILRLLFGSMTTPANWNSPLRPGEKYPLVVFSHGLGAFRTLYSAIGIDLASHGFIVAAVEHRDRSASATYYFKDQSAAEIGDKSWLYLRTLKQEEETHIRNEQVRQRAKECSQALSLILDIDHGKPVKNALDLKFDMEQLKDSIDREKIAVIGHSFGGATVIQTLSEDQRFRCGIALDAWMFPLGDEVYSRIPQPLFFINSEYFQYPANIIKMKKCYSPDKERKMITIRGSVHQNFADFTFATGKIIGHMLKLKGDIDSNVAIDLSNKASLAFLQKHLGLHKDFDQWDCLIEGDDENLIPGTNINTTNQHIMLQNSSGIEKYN
Rin1 Abl inh = inhibitors of Rin1-Abl protein binding, primary screen, biochemical, TR-FRET | Tyrosine-protein kinase ABL1 (Homo sapiens) + Ras and Rab interactor 1 (Homo sapiens), … | inhibition, % at 7.35 µM | hit rate 0.4% among 360,000; in the data active means inhibition above about 5%, passing the limit was not always enough
E coli Lon inh = inhibitors of E. coli Lon protease, primary screen, biochemical, fluorescence polarization; hit rate 0.42% among 360,000; AID 602123, 2011; P0A9M0; inhibition, % at 7.94 µM; purified E. coli Lon protease; in the data active means inhibition above about 13%, passing the limit was not always enough;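 further: 0% = enzyme with probe and DMSO and 100% = no enzyme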
PAFAH1B3 FP inh = PAFAH1B3 enzyme inhibitors, primary screen, biochemical, fluorescence polarization, human | recombinant PAFAH1B3, FP-rhodamine probe | inhibition, % at 3.39 µM | hit rate 0.28% among 340,000 | AID 492972, 2010;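 active means inhibition above the screen-wide average of all tested compounds plus 3 SD, cut at about 25% in these data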;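 further: 0% = enzyme with DMSO only and 100% = wells lacking PAFAH1B3 protein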
PAFAH1B3 conf FP = PAFAH1B3 enzyme inhibitors, confirmation, biochemical, fluorescence polarization, human; shares compounds with PAFAH1B3 FP inh; recombinant PAFAH1B3, FP-Rh activity-based probe; inhibition, % at 3.39 µM; hit rate 30% among 390;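 active means average inhibition over triplicate runs above the hit cutoff set in the earlier primary screen, cut at about 25% in these data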;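 further: 0% = enzyme with DMSO and 100% = wells lacking PAFAH1B3 protein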
The depositor's hits bear a star; / = no result shown. Shown are actives, neighbours in structure and some others; about 3.1% of the full set was active somewhere.

SMILES	PAFAH2 inh	PAFAH1B2 FP inh	pPAFAH FP inh	Rin1 Abl inh	E coli Lon inh	PAFAH1B3 FP inh	PAFAH1B3 conf FP
O=C(NNC(=O)c1ccccc1Cl)c1ccc(-n2cncn2)c([N+](=O)[O-])c1	-5.3	-1.0	-0.2	-1.7	-12.8	8.2	/
CCc1ccc(NC2=CC(=O)C(=O)c3ccccc32)cc1	17.9	8.9	/	-2.8	-3.1	58.6*	37.1*
CC(=O)Nc1ccc(S(=O)(=O)NCCC(=O)OCC(=O)N2CCN(C(=O)c3ccco3)CC2)cc1	6.8	1.4	-2.8	-2.2	1.2	-3.0	/
CN(O)/C=c1/ccc2c(n1)C(=O)C=CC=2	11.3	7.9	6.9	5.4	3.1	35.0*	44.9*
CC(C)c1ccc(OCC(=O)NNC(=S)NC(=O)c2ccco2)c(Br)c1	8.4	17.9	9.0	-2.7	-3.8	26.9*	8.7
Nn1c(SCC(=O)NCC2CCCO2)nnc1-c1ccc(OC(F)F)cc1 (configuration not stated)	3.3	2.0	-8.7	0.6	-1.2	-4.1	/
CCc1cccc2c(N=O)c(O)[nH]c12	10.7	11.9	10.3	-1.8	-1.9	28.1*	24.0
Cc1nc2ccc(C(=O)N/N=C/c3cc([N+](=O)[O-])ccc3O)cc2[nH]1	1.1	6.8	13.4	-3.6	12.0	26.6*	23.6
COc1ccccc1NC(=O)NNC(=O)c1cc2ccccc2cc1O	1.5	9.8	22.1	1.7	4.8	31.8*	44.6*
Cc1c(Cc2ccccc2)sc(/N=C/c2ccc3ccccc3c2)c1C(N)=O	-25.1	-8.5	9.7	-2.1	-24.1	-2.0	/
O=C1C=C(N(CCO)Cc2ccccc2)c2ccccc2C1=O	20.4	9.7	/	-0.6	1.3	43.8*	28.9*
COc1cc(CN(C(=O)c2cccs2)C2CCS(=O)(=O)C2)cc(OC)c1OC (configuration not stated)	2.9	0.7	8.3	0.0	1.3	8.4	/
C=CC[C@@H](CC(=O)N[C@H](CO)Cc1ccccc1)C(=O)N[C@H](COC(=O)[C@@H](CC=C)CC(=O)OC(C)(C)C)Cc1ccccc1	-4.4	3.3	5.5	0.8	2.3	12.7	/
Cn1c(=O)c2cc(NCc3ccccc3)nnc2n(C)c1=O	16.7	11.7	9.8	-5.6	-1.6	66.0*	11.7
Nc1ccc(N(CCO)CCO)cc1	15.8	12.5	14.0	5.3	8.6	37.6*	6.8
COCCn1c(SCC(=O)N(C)c2ccccc2)nc2c([nH]c3ccccc32)c1=O	-2.0	-1.5	-3.9	1.0	-15.1	-0.1	/
CCn1c(CNc2ccc(Cl)cc2)nnc1SCc1ccccc1	4.5	13.5	2.8	-0.1	-12.2	5.5	/
Cc1ccc(NC(=O)NNC(=O)c2cc3ccccc3cc2O)cc1	-13.0	20.9	21.4	-3.5	8.9	46.2*	75.6*
COc1ccc(N(/N=C2\Sc3ccccc3C2=O)C(C)=O)cc1	19.4	22.2	/	-4.8	2.1	54.4*	60.3*
N#C/C(=C(/O)COc1ccccc1)c1nc2ccccc2s1	9.9	11.7	1.5	3.2	9.3	8.8	/
O=C(Cn1c(=S)[nH]c2ccccc2c1=O)N1CCN(c2ccccc2)CC1	-24.7	-13.9	6.7	-2.5	1.4	25.7*	10.9
O=C1c2ccccc2C(=O)c2c1oc(C(F)(F)F)c2C(=O)c1ccccc1	14.0	10.6	3.8	3.4	-0.9	40.4*	26.8*
COc1ccc2c(c1)CCC/C2=N/OC(=O)c1ccccc1OC	-6.7	0.4	-0.1	1.7	5.8	12.3	/
COc1ccc(CNC(=O)CNC(=O)CNS(=O)(=O)c2ccc(C)c(C)c2)cc1	0.8	7.3	-0.8	3.2	-0.1	-5.2	/
CCOC(=O)c1c(C)[nH]c(C(=O)N/N=C\c2ccccc2Cl)c1C	-16.3	-6.5	0.9	-2.9	-0.9	3.3	/
SMILES	PAFAH2 inh	PAFAH1B2 FP inh	pPAFAH FP inh	Rin1 Abl inh	E coli Lon inh	PAFAH1B3 FP inh	PAFAH1B3 conf FP
COc1ccc(CNC(=O)c2c(C)oc3c2C(=O)c2ccccc2C3=O)cc1	24.5	8.4	-1.8	0.3	8.1	37.0*	18.0
O=C(COc1ccc2c3c(c(=O)oc2c1)CCC3)Nc1ccc(CCO)cc1	7.7	-0.8	3.6	-1.7	-4.6	-4.0	/
CC(=O)Nc1ccc(S(=O)(=O)/N=C2\C(=O)c3ccccc3C([O-])=C2n2cc[n+](-c3ccccn3)c2)cc1	7.2	11.4	7.4	-0.1	-8.8	38.2*	18.8
COc1ccc(C)cc1S(=O)(=O)NC1CC1	-2.8	3.6	0.6	-0.3	-8.6	2.9	/
Cc1[nH]c2ccccc2c1CCNC(=O)c1ccc2c(c1[N+](=O)[O-])C(=O)c1ccccc1C2=O	18.0	20.1	16.6	1.7	-1.9	44.0*	67.0*
O=C1C=C(Nc2ccccc2)c2ccccc2C1=O	6.8	8.8	/	-15.8	1.7	61.5*	30.2*
Cn1c2ccccc2c(=O)c2ccc(C#Cc3ccc(N)cc3)cc21	-12.6	1.5	24.5	4.1	-61.4	35.3*	16.6
Cn1c(CCn2ccccc2=O)nc2cc(NC(=O)COc3ccccc3)ccc21	10.9	9.0	7.5	3.8	2.1	8.1	/
COc1ccc2oc(=O)c(/C(C)=N/Nc3nc(-c4cc(C)ccc4C)cs3)cc2c1	2.4	3.2	5.0	-6.3	6.1	-1.2	/
C/C(=N/Nc1ccc(C(=O)O)cc1)c1ccc2c(c1)Nc1ccccc1S2	24.7	6.5	/	1.6	-20.6	25.8*	18.7
Nc1cc(C(=O)OCC(=O)NC(c2ccccc2)c2ccccc2)ccc1Cl	-2.6	5.8	0.0	-1.9	-2.8	3.6	/
CSc1ccccc1NC(=O)CSc1nnc(COc2ccccc2)o1	0.6	4.2	2.2	2.9	9.3	1.4	/
COc1ccc(/C=C/C(=O)NC(=S)Nc2cc([N+](=O)[O-])ccc2O)cc1OC	9.5	17.6	17.9	0.2	5.4	35.0*	31.1*
O=C(NCc1ccco1)c1cccc(Nc2nc3ccc(Br)cc3[nH]2)c1	-17.3	20.2	20.1	0.1	2.9	32.0*	15.9
Cc1cnc(C(=O)N2CCN(S(=O)(=O)c3cccc(Br)c3)CC2)cn1	0.1	10.3	5.4	6.1	2.2	7.3	/
COc1ccc(Cc2c(-c3cccc(Cl)c3)nc3ccc(C)cn23)c(C)c1	/	/	/	6.8	-15.1	/	/
O=C(NCc1cccc2[nH]ccc12)C1CCC(=O)N(CCc2ccc(Cl)cc2)C1 (configuration not stated)	16.4	4.2	4.8	-1.7	4.8	-1.5	/
O=C(Nc1ccc(Br)cc1)c1cccc(S(=O)(=O)Nc2ccccn2)c1	0.9	0.2	-8.9	-1.6	-3.7	4.8	/
CCOC(=O)N1CCN(C(=O)COC(=O)c2cccc(C)c2[N+](=O)[O-])CC1	1.0	-5.3	-3.5	2.8	11.8	-4.8	/
Cc1onc(-c2c(F)cccc2Cl)c1C(=O)OCC(=O)N(C)c1ccccc1	/	/	/	-1.0	-18.9	/	/

Source: PubChem BioAssay
